The whole screen tested about 16,000 compounds, of which about 5,100 (32%) were called active. Inconclusive results (about 25%) are left out. The call rests on the fitted dose curve; in most records, active means well fitted curve in the direction sought with a large enough effect; inconclusive means small, poorly fitted or top-dose-only effect, or effect the other way; inactive means no such curve, though single readings can be large or run the other way. The list shows a part of the results.
target: Cytochrome P450 3A4 (Homo sapiens) (UniProt P08684); test: Cytochrome panel assay with activity outcomes; conditions: recombinant CYP, pro-luciferin dealkylation, luminescence, p450-cyp3a4; series mostly up to 57.1 µM; activity, negative = inhibition: at the top concentration
On the % scale 0 is the no-effect control and ±100 the full control effect.

Sequence of Cytochrome P450 3A4 (Homo sapiens) (P08684 whole entry, looked up): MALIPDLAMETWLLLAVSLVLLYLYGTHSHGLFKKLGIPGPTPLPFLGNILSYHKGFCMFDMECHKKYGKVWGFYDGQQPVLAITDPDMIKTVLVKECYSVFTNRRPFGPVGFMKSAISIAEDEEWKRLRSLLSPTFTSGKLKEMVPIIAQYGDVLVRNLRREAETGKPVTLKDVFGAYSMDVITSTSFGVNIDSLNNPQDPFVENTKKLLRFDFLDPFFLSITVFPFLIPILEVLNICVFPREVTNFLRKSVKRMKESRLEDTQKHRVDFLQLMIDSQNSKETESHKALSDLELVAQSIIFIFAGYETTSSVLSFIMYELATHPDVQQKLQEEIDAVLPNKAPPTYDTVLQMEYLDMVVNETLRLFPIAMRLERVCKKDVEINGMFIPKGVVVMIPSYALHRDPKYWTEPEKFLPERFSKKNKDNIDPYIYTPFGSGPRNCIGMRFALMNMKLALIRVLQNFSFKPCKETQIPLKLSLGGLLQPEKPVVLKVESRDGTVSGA

Row | Compound | activity, negative = inhibition | AC50
1 | Cc1cccc(N2CCN(C(=O)CCCn3c(=S)[nH]c4cc5c(cc4c3=O)OCO5)CC2)c1C | – | 0.794 µM (active)
2 | COc1cc(-c2nnc(SCC3(c4ccccc4)OCCO3)o2)cc(OC)c1OC | – | 4.47 µM (active)
3 | NC(N)=NC[C@@H]1CCCCCCN1 | -2.73% [at 11.4 µM] (inactive) | –
4 | O=C(OCCCN1CCCCC1)c1ccc(O)cc1 | -18% (inactive) | –
5 | Cc1ccnc2nc(C(=O)OCC(=O)Nc3ccc4c(c3)OC(F)(F)O4)nn12 | – | inactive
6 | CC(=O)NNC(=O)C(O)(c1ccccc1)c1ccccc1 | -2.75% (inactive) | –
7 | CNc1cc(CSC)nc(SCc2ccc(Cl)c(Cl)c2)n1 | – | 5.01 µM (active)
8 | CN1CCN(c2ncc3nc(-c4ccccc4)c(=O)n(Cc4cccs4)c3n2)CC1 | -4.51% (inactive) | –
9 | Oc1c(C(O)(c2ccccc2)c2ccc3ccccc3c2O)ccc2ccccc12 | -13.3% [at 11.4 µM] (inactive) | –
10 | CCOC(=O)Nc1ccc(S(=O)(=O)NCc2ccccc2)cc1 | -5.85% (inactive) | –
11 | COc1ccc(NC(=O)C(F)(F)F)cc1OC | 1.85% (inactive) | –
12 | COc1cccc(-c2cc(NCc3ccccc3)ncn2)c1 | – | 25.1 µM (active)
13 | O=C(CSc1nc2ccccc2c(=O)n1CCCC(=O)N1CCCC1)NCc1ccco1 | – | 6.31 µM (active)
14 | CCN1C(=O)[C@H]2[C@H]3[C@H](O)[C@H](O)C/C(=N/OCC[C@H]4C=C[C@H](OC(C)=O)[C@@H](COC(C)=O)O4)[C@@H]3CC[C@@H]2C1=O | -18.6% [at 11.4 µM] (inactive) | –
15 | COc1ccccc1CNc1ncnc2ccc(-c3ccc4c(c3)OCO4)cc12 | – | 1.26 µM (active)
16 | c1ccc(CCSc2nccn2-c2ccccc2)cc1 | – | 14.1 µM (active)
17 | Cc1ccc(OCc2ccc(C(=O)Nc3nccs3)o2)cc1C | – | 11.2 µM (active)
18 | COc1ccc2c(C)cc(N3CCOCC3)nc2c1 | -8.84% (inactive) | –
19 | Cc1nnc(SCC(=O)N2CC(=O)Nc3ccccc32)n1Cc1ccccc1 | – | 7.94 µM (active)
20 | Fc1ccc(NC(=S)NCCc2ccccc2)c(F)c1F | 7.09% (inactive) | –
21 | O=C(O)C1CCN(c2c([N+](=O)[O-])cc(C(F)(F)F)cc2[N+](=O)[O-])CC1 | 4.13% (inactive) | –
22 | O=c1cnc2cnc(Oc3ccccc3)nc2n1C1CC1 | -19.7% (inactive) | –
23 | CCN(CC)C(=O)CSc1nnc(-c2ccncc2)n1N | -8% (inactive) | –
24 | COc1ccc(NC(=O)CCNS(=O)(=O)c2ccc3c(c2)CCC(=O)N3)cc1 | – | 15.8 µM (active)
25 | C=CC(=O)NC(NC(=O)C=C)c1ccc(Br)cc1 | -14% (inactive) | –

Row | Compound | activity, negative = inhibition | AC50
26 | COc1cc(OC)cc(C(=O)Nc2ccccc2C(=O)N2CCCC2)c1 | -8.41% [at 2.29 µM] (inactive) | –
27 | CCOC(=O)N/N=C1/C[C@@H](O)[C@@H](O)[C@@H]2[C@@H]3C(=O)N([C@@H](C)c4ccccc4)C(=O)[C@H]3CC[C@H]12 | -23.4% [at 11.4 µM] (inactive) | –
28 | Cc1cc(N)c2ccccc2[n+]1CCCCCCCCCCCCCC[n+]1c(C)cc(N)c2ccccc21 | – | 10 µM (active)
29 | O=C(c1coc(=O)c2ccccc12)N1CCN(Cc2ccccc2)CC1 | -29.5% (inactive) | –
30 | COc1ccc(/C=N/n2c(-c3cccs3)n[nH]c2=S)cc1 | – | 8.91 µM (active)
31 | CCNC(=S)N1CCC(NC(=O)C2CCCCC2)CC1 | – | 14.1 µM (active)
32 | CCOC(=O)c1cc2c(=O)n3ccccc3nc2n(CCCOC)c1=NC(=O)C(C)(C)C | – | 15.8 µM (active)
33 | Oc1ccc(Cl)cc1Cc1cc(Cl)cc(Cc2cc(Cl)ccc2O)c1O | -24.4% [at 11.4 µM] (inactive) | –
34 | c1ccc2nc(-c3ccncc3)ccc2c1 | – | 2.82 µM (active)
35 | Cc1cc(C)n(-c2nnc(C)n2/N=C/c2ccccc2OCc2ccccc2Cl)n1 | – | 2.24 µM (active)
36 | CCOc1ccc(-c2nn(-c3ccccc3)cc2/C=C2\SC(N)=NC2=O)cc1C | 0.0129% (inactive) | –
37 | Cc1[nH]c(=O)c(C(=O)/C=C/c2ccccc2F)c2c1CCCC2 | – | 11.2 µM (active)
38 | Clc1ccc2c(N3CCC(CCC4CCN(c5ncnc6cc(Cl)ccc56)CC4)CC3)ncnc2c1 | -31.6% [at 11.4 µM] (inactive) | –
39 | Cc1ccccc1OCCNC(=O)c1ccccc1Sc1ccccc1C#N | – | 14.1 µM (active)
40 | Cc1ccc(S(=O)(=O)Nc2ccccc2C=O)cc1 | -24.7% [at 11.4 µM] (inactive) | –
41 | COc1cccc(Nc2ncc3nc(C)c(=O)n(-c4ccccc4)c3n2)c1 | – | 15.8 µM (active)
42 | O=C(N/N=C/c1ccccn1)c1ccco1 | -7.11% (inactive) | –
43 | COc1ccc(NC(=O)Cn2cccc2)c(OC)c1 | -28.6% (inactive) | –
44 | CN(C)Cc1ccccc1-c1nccc(NC2CC2)n1 | – | 15.8 µM (active)
45 | Cc1ccc(S(=O)(=O)CC(O)CN2CCCC2=O)cc1 (centres undefined) | -2.08% (inactive) | –
46 | Cc1ccc(OCC(=O)NNC(=O)CCc2ccccc2)cc1 | -11.1% (inactive) | –
47 | C/C(=N\NC(N)=O)c1ccc(Cl)cc1 | -0.483% [at 11.4 µM] (inactive) | –
48 | Cc1cc(CC(=O)O)n(C)c1C(=O)c1ccc(Cl)cc1 | -11.7% [at 25.6 µM] (inactive) | –
49 | Cc1cc(C)c(C#N)c(SCc2cc3c(cc2Cl)OCO3)n1 | – | 3.98 µM (active)
